The values below come from PubChem BioAssay (EPA / NIEHS).

Records with an inconclusive call do not appear. Activity calls are given as the source filed them. Rule for the calls: active = hit-call score of the fitted dose curve at least 0.9, where 1 is the maximum; inconclusive = response in the unintended direction; inactive = score below 0.9.

Assay [1] concerns the target human FYN Proto-Oncogene, Src family Tyrosine Kinase (Fyn), FYN (gene 2534) (UniProt P06241). Description: NVS_ENZ_hFyn: NovaScreen (NVS) Enzymatic Assay for human FYN Proto-Oncogene, Src family Tyrosine Kinase (Fyn) (AID 2283161). In short, it runs like this:
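Recombinant enzyme with fluorescent substrate, product separated by electrophoretic mobility shift; read 1 h after dosing. Duplicate 25 uM single-point screen, actives retested in concentration series; loss of signal vs DMSO.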

The target of assay [2] is human Esterase Plasma (ES), BCHE (gene 590) (UniProt P06276). Description: NVS_ENZ_hES: NovaScreen (NVS) Enzymatic Assay for human Esterase Plasma (ES) (AID 2283157). In short, it runs like this: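 Esterase from human plasma, cell-free, colorimetric absorbance read 0.25 h after dosing. Screened at 25 uM in duplicate, with threshold-passing chemicals run in concentration-response up to 50 uM; loss of signal fitted versus DMSO.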
Sequence of human Esterase Plasma (ES), BCHE (gene 590) (P06276 whole entry, looked up): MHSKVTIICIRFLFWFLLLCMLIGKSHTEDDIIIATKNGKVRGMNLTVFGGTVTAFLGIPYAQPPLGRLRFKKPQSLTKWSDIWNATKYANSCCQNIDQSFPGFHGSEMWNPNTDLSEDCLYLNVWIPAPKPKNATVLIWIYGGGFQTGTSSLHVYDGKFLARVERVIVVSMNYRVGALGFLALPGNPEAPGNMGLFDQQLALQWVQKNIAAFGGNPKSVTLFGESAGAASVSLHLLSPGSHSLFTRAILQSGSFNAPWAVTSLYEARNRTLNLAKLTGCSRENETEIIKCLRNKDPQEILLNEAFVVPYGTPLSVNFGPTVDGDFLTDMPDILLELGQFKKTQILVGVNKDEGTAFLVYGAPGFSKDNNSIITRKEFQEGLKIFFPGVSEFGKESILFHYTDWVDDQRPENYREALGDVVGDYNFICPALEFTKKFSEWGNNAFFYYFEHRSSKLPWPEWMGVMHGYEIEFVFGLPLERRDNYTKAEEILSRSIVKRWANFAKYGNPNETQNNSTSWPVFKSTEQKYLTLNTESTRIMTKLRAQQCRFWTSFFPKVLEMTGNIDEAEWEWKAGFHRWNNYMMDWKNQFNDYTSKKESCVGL

The target of assay [3] is human Dual Specificity Protein Phosphatase 3 (DUSP3), DUSP3 (gene 1845) (UniProt P51452). Description: NVS_ENZ_hDUSP3: NovaScreen (NVS) Enzymatic Assay for human Dual Specificity Protein Phosphatase 3 (DUSP3) (AID 2283152).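 Note: phosphatase activity of recombinant human DUSP3 on a fluorogenic substrate without cells.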 In short, it runs like this:
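Cell-free assay with recombinant human DUSP3 and fluorogenic substrate, read by fluorescence intensity. Primary screen ran duplicate at 25 uM; actives followed up in concentration series; loss of signal versus DMSO scored.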

Assay [4] addresses human Fibroblast Growth Factor Receptor 1 (FGFR1), FGFR1 (gene 2260) (UniProt P11362). Description: NVS_ENZ_hFGFR1: NovaScreen (NVS) Enzymatic Assay for human Fibroblast Growth Factor Receptor 1 (FGFR1) (AID 2283159).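 For AC50: hits lower the signal so potencies describe inhibitors of the kinase.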 The method, then: (§1) NVS_ENZ_hFGFR1 is a biochemical, single-readout assay that uses extracted gene-proteins in a cell-free assay. Measurements were taken 1 hour after chemical dosing in a 384-well plate.NVS_ENZ_hFGFR1 is one of one assay component(s) measured or calculated from the NVS_ENZ_hFGFR1 assay. It is designed to make measurements of enzyme activity, a form of enzyme reporter, as detected with fluorescence intensity signals by Fluorescence and electrophoretic mobility shift technology.Data from the assay component NVS_ENZ_hFGFR1 was analyzed into 1 assay endpoint. This assay endpoint, NVS_ENZ_hFGFR1, was analyzed in the positive analysis fitting direction relative to DMSO as the negative control and baseline of activity. Using a type of enzyme reporter, loss-of-signal activity can be used to understand changes in the enzymatic activity as they relate to the gene FGFR1. Furthermore, this assay endpoint can be referred to as a primary readout, because this assay has produced multiple assay endpoints where this one serves a enzymatic activity function. To generalize the intended target to other relatable targets, this assay endpoint is annotated to the kinase intended target family, where the subfamily is receptor tyrosine kinase.
Binding assays used specific radioligands (tritiated, iodinated) with non-radioactive competitive displacement ligands in agonist or antagonist protocols (as indicated) and various reference compounds and inhibitors to titrate specific binding to receptors and transporters. Most enzyme assays (CYPs, kinases, phosphatases, proteases, HDACs) used recombinant protein and specific substrates (fluorescence mostly, some colorimetric and radioactive) and inhibitors, followed by a biochemical separation of substrate and product. All assays for the biochemical HTS were initially run in duplicate at a single concentration (10 uM for CYP450 assays and 25 uM for all others). […] Each assay was run with positive and negative controls, and concurrent controls on every plate. The follow-up (secondary) screen tested active chemical-pairs in concentration series, as well as a few additional assays not tested in the primary screen, some selected negative inactives, and several cases re-run in the concentration series for confirmatory purposes.

Assay [5] deals with human Ephrin type-A Receptor 1 (EphA1), EPHA1 (gene 2041) (UniProt P21709). Description: NVS_ENZ_hEphA1: NovaScreen (NVS) Enzymatic Assay for human Ephrin type-A Receptor 1 (EphA1) (AID 2283158).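 Note: activity is signal loss versus DMSO meaning EphA1 kinase inhibition.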 In short, it runs like this: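 Here the EphA1 protein is recombinant and the substrate fluorescent, with electrophoretic separation before fluorescence detection at 1 hour. Signal loss against DMSO defines activity; plate controls included; follow-up concentration series reach 50 uM.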
Sequence of human Ephrin type-A Receptor 1 (EphA1), EPHA1 (gene 2041) (P21709 whole entry, looked up): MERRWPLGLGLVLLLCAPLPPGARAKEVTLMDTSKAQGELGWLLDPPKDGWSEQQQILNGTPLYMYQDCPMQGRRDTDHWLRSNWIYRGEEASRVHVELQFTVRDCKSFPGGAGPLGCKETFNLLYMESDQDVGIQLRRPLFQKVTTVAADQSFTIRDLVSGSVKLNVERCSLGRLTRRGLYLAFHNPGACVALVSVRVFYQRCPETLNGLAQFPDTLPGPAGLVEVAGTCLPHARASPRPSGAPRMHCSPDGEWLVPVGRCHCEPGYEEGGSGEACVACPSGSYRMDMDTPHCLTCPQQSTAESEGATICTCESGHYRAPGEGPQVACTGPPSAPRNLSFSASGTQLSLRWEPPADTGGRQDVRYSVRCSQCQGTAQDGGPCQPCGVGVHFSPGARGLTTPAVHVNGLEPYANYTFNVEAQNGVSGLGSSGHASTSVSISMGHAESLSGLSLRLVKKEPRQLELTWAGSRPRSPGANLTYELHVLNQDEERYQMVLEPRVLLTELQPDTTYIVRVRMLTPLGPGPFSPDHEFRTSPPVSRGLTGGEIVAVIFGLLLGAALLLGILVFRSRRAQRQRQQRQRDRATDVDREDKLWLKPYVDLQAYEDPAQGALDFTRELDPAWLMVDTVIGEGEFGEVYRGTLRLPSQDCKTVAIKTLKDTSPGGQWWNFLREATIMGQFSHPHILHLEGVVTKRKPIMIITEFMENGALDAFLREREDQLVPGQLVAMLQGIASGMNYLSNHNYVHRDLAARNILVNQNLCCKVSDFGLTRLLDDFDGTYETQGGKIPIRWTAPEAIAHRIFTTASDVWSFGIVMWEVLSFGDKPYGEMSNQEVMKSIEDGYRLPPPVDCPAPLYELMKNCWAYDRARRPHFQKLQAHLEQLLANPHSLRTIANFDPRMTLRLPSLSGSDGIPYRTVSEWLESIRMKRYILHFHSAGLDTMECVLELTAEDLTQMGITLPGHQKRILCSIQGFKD

Assay [6] deals with human Epidermal Growth Factor Receptor (EGFR), EGFR (gene 1956) (UniProt P00533). Description: NVS_ENZ_hEGFR: NovaScreen (NVS) Enzymatic Assay for human Epidermal Growth Factor Receptor (EGFR) (AID 2283151). The method, then: as §1, with “NVS_ENZ_hEGFR” for “NVS_ENZ_hFGFR1”, “plate.NVS_ENZ_hEGFR” for “plate.NVS_ENZ_hFGFR1”, “NVS_ENZ_hEGFR,” for “NVS_ENZ_hFGFR1,”, “EGFR.” for “FGFR1.”
Sequence of human Epidermal Growth Factor Receptor (EGFR), EGFR (gene 1956) (P00533 whole entry, looked up): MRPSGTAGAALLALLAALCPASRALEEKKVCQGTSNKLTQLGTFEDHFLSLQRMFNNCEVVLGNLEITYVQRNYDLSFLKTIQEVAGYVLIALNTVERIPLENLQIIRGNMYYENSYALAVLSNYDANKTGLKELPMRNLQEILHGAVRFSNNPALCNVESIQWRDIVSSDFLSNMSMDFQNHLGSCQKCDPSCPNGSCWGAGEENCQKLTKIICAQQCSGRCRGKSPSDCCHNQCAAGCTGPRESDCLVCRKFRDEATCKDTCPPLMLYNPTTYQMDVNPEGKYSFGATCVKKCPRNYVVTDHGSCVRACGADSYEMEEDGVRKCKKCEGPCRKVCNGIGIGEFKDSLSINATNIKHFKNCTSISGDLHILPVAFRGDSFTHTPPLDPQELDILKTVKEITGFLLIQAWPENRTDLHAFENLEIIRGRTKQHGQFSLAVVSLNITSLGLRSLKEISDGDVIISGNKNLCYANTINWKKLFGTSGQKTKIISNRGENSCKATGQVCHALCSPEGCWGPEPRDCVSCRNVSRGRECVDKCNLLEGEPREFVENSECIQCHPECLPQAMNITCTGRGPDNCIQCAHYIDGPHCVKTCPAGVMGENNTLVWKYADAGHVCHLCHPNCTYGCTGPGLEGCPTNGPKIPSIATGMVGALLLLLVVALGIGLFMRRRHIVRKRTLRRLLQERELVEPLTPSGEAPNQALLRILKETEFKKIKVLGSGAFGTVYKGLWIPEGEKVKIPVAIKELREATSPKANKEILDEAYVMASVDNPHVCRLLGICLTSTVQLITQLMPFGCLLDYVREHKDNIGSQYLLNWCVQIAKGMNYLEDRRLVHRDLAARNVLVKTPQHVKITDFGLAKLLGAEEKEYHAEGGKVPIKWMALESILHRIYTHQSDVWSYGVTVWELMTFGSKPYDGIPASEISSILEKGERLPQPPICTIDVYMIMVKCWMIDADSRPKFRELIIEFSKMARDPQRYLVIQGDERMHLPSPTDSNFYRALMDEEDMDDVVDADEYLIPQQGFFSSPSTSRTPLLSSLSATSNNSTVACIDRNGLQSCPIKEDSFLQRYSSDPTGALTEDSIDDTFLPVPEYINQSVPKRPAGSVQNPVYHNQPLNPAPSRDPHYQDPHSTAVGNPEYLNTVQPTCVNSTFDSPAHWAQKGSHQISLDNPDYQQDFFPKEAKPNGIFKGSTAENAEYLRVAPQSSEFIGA
Binding assays used specific radioligands (tritiated, iodinated) with non-radioactive competitive displacement ligands in agonist or antagonist protocols (as indicated) and various reference compounds and inhibitors to titrate specific binding to receptors and transporters. Most enzyme assays (CYPs, kinases, phosphatases, proteases, HDACs) used recombinant protein and specific substrates (fluorescence mostly, some colorimetric and radioactive) and inhibitors, followed by a biochemical separation of substrate and product. All assays for the biochemical HTS were initially run in duplicate at a single concentration (10 uM for CYP450 assays and 25 uM for all others). Assay-chemical combinations meeting a pre-defined threshold (e.g., 30% inhibition and other criteria defined below) were then run in singleton concentration-response format with maximum concentration of 20 uM for CYPs and 50 uM for all others. Each assay was run with positive and negative controls, and concurrent controls on every plate. The follow-up (secondary) screen tested active chemical-pairs in concentration series, as well as a few additional assays not tested in the primary screen, some selected negative inactives, and several cases re-run in the concentration series for confirmatory purposes.

The target in assay [7] is human Ephrin type-A Receptor 2 (EphA2), EPHA2 (gene 1969) (UniProt P29317). Description: NVS_ENZ_hEphA2: NovaScreen (NVS) Enzymatic Assay for human Ephrin type-A Receptor 2 (EphA2) (AID 2283155). In short, it runs like this:
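Cell-free recombinant EphA2 kinase with specific substrate, 1 h, fluorescence with electrophoretic mobility-shift separation of substrate and product. Primary screen at 25 uM in duplicate; hits retested in singleton concentration-response up to 50 uM, referenced to DMSO.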

Assay [8] addresses Protein deacetylase HDAC6 (Homo sapiens) (UniProt Q9UBN7). Description: NVS_ENZ_hHDAC6: NovaScreen (NVS) Enzymatic Assay for human Histone Deacetylase 6 (HDAC6) (AID 2283164). In short, it runs like this: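 Recombinant human HDAC6 with fluorescent substrate, 1 h; product separated from substrate by electrophoretic mobility shift. Primary screen in duplicate at 25 uM; actives retested singly in concentration-response up to 50 uM, fitted relative to DMSO.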

For assay [9], the target named is Histone deacetylase 3 (Homo sapiens) (UniProt O15379). Description: NVS_ENZ_hHDAC3: NovaScreen (NVS) Enzymatic Assay for human Histone Deacetylase 3 (HDAC3) (AID 2283163). In short, it runs like this:
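Recombinant human HDAC3 with fluorescent substrate, 1 h after dosing; product separated from substrate by electrophoretic mobility shift and read by fluorescence. Primary screen at 25 uM in duplicate; actives (e.g. ≥30% inhibition) retested in concentration-response up to 50 uM.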

Assay [10] concerns the target human Elastase, ELANE (gene 1991) (UniProt P08246). Description: NVS_ENZ_hElastase: NovaScreen (NVS) Enzymatic Assay for human Elastase (AID 2283153). In short, it runs like this: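 Cell-free elastase from human neutrophils, 1.5 h after dosing, activity read by absorbance. Primary screen in duplicate at 25 uM; hits (e.g., 30% inhibition) rerun in singleton concentration-response up to 50 uM, fitted versus DMSO.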

One may read the AC50 as the concentration giving half of the maximal activity seen.

Sequence of human Ephrin type-A Receptor 2 (EphA2), EPHA2 (gene 1969) (P29317 whole entry, looked up): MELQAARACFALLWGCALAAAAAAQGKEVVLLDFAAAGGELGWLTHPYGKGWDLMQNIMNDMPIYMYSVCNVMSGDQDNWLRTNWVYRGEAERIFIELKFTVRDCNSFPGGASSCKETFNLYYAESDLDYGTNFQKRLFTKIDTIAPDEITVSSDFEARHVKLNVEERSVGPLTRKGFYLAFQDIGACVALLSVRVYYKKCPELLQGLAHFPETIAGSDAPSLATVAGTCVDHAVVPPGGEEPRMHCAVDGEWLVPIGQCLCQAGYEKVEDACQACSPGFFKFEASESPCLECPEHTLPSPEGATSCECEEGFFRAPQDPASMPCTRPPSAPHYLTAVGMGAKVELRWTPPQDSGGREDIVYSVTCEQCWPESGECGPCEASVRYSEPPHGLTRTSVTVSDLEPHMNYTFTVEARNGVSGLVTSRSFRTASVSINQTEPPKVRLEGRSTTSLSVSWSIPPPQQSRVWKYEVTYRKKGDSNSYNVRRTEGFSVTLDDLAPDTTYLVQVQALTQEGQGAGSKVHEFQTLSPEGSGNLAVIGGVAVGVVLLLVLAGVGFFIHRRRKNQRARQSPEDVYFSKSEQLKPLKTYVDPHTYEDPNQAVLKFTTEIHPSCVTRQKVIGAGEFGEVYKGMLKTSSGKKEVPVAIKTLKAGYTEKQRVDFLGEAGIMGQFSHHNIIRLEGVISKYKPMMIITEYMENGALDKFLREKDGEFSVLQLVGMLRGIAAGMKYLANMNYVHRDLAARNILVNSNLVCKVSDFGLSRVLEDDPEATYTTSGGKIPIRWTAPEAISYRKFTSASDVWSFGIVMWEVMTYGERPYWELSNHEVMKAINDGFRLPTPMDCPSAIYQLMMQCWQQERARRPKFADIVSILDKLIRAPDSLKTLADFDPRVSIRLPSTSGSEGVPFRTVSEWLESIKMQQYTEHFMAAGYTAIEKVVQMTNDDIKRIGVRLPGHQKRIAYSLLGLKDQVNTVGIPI
Sequence of human Elastase, ELANE (gene 1991) (P08246 whole entry, looked up): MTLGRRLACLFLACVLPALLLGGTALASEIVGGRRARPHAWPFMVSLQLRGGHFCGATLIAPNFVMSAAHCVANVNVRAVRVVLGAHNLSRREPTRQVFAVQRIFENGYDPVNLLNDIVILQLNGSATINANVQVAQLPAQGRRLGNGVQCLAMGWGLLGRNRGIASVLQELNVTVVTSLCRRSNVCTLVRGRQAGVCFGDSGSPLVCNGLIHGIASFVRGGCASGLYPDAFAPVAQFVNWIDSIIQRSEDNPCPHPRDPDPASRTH
Sequence of human Fibroblast Growth Factor Receptor 1 (FGFR1), FGFR1 (gene 2260) (P11362 whole entry, looked up): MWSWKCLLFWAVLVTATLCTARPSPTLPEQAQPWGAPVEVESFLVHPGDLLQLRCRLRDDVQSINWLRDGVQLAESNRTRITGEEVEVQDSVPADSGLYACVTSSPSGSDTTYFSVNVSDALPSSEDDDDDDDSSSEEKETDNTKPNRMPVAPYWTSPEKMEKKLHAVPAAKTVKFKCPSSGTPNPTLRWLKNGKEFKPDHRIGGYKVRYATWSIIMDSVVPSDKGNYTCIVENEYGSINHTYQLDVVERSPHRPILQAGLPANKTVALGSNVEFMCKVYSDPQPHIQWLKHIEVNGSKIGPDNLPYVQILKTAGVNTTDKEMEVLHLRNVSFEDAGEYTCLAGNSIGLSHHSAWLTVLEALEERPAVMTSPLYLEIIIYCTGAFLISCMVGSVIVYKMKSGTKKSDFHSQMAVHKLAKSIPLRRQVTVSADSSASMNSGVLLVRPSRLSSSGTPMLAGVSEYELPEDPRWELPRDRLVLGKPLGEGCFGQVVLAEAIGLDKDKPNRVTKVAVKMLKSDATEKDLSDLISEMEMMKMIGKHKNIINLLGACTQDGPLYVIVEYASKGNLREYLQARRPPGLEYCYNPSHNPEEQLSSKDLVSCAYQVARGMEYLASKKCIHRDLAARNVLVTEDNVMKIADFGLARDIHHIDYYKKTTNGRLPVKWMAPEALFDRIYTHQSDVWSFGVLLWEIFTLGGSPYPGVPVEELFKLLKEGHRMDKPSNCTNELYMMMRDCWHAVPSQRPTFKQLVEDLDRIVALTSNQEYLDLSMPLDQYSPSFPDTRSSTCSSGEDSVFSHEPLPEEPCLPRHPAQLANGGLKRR
Sequence of human Dual Specificity Protein Phosphatase 3 (DUSP3), DUSP3 (gene 1845) (P51452 whole entry, looked up): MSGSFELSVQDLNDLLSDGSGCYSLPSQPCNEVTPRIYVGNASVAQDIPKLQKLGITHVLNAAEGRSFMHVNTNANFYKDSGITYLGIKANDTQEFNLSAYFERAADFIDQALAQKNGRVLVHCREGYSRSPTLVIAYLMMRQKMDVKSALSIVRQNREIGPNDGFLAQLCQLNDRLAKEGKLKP

On to `c1ccc2c(c1)-c1cccc3cccc-2c13`, for which the call in assay [1] was inactive.

For `O=C(Nc1ccccc1)c1ccccc1I`, in [2], the result was inactive.

For `CC(C)(O)c1cnn2c(-c3ccc(F)c(-c4c(F)cccc4C#N)c3)cnc2n1`, in assay [3], the half-maximal activity concentration (AC50) is 40.8 µM (active).

Take `CCC[CH2][Sn]([Cl])([CH2]CCC)[CH2]CCC`: the half-maximal activity concentration (AC50) in assay [3] was 6.34 µM (active). Further, the outcome in assay [1] was inactive.

As for `CCOc1cccc(C2(N3CCN(c4ccccc4)CC3)CCC(C)CC2)c1` (stereo not drawn), the compound was classed as inactive in [2].

With `O=C(Oc1ccc(Br)cc1)N1CCN2CCC1CC2`, in [4], the call was inactive.

As to `OCCCBr`, the compound was called inactive in [5].

As for `[Cl-].[Cl-].[Hg+2]`, in assay [2], the AC50 is 20.9 µM (active).

Take `CCN(CC)N=O`: the outcome in assay [6], in assay [7], in assay [4], in [1] and in assay [8] was inactive.

As to `Cn1cc(-c2ccccc2)c(=O)c(-c2cccc(C(F)(F)F)c2)c1`, the call in assay [9] was inactive.

Consider `COc1cc(C=O)cc2c1[C@H](COC(N)=O)[C@]1(OC(C)=O)ON2C[C@H]2[C@@H]1N2C(C)=O`, for which the AC50 in assay [10] was 5.75 µM (active). For the same compound, the outcome in assay [5] was inactive.

For the compound `C=CCc1ccc2c(c1)OCO2`, the compound was called inactive in assay [4].

For the compound `O=[N+]([O-])c1ccc(Oc2ccc(Cl)cc2Cl)cc1`, in [10], the outcome was inactive.

As for `COP(=S)(OC)SCN1C(=O)c2ccccc2C1=O`, the result in [3] was inactive.

Turning to `Nc1ccc(Cl)cc1N`, the AC50 in assay [3] was 6.31 µM (active). Also, the compound was called inactive in assay [10], in [2] and in assay [9].

With `O=[N+]([O-])C(Br)(CO)CO`, the AC50 in [2] was 32.1 µM (active).

`CCOC(=O)[C@]1(c2ccccc2)Oc2ccccc2[C@@H]1N`: the AC50 in assay [2] was 16.7 µM (active).

In the case of `Oc1ccccc1Cl`, the compound was classed as inactive in assay [7] and in assay [4].

As to `c1ccc(NNc2ccccc2)cc1`, in assay [2], the concentration at half-maximal activity (AC50) is 31.6 µM (active). In addition, the outcome in assay [8] was inactive.

As to `CCCCCCCCn1sccc1=O`, in assay [3], the AC50 is 26 µM (active). In addition, the compound was classed as inactive in [5].

Take `CCCCCCCCOC(=O)c1ccc(C(=O)OCCCCCCCC)c(C(=O)OCCCCCCCC)c1`: the AC50 in assay [10] was 37.9 µM (active). Also, the result in [7] was inactive.

With `CN(C)[C@@H]1C(=O)C(C(N)=O)=C(O)[C@@]2(O)C(=O)C3=C(O)c4c(O)cccc4[C@@](C)(O)[C@H]3C[C@@H]12`, the values for the AC50 in [3] and in assay [10] were 7.39 µM (active) and 18.5 µM (active), respectively. For the same compound, the outcome in [2] was inactive.

Consider `Cc1ccc(N=C=O)cc1N=C=O`, for which the AC50 was 12.6 µM (active) in assay [3] and 8.38 µM (active) in assay [10].

Turning to `CCNS(=O)(=O)C(F)(F)C(F)(F)C(F)(F)C(F)(F)C(F)(F)C(F)(F)C(F)(F)C(F)(F)F`, the compound was classed as inactive in [6], in assay [3], in assay [7], in assay [5], in [4] and in [9].

Consider `CN(C)C(=O)Nc1ccc(Cl)cc1`, for which the outcome in [7] and in [2] was inactive.

In the case of `CCCCC(CC)COC(=O)c1ccc(C(=O)OCC(CC)CCCC)c(C(=O)OCC(CC)CCCC)c1` (stereo not drawn), the result in assay [6], in assay [5] and in [4] was inactive.

Regarding `C1=Cc2cccc3cccc1c23`, the result in [3] and in [2] was inactive.

In the case of `ClCCOCCCl`, the outcome in assay [6] and in assay [4] was inactive.

As to `Cc1cccc(N)c1N`, the AC50 in [3] is 25 µM (active); in assay [2], 23.1 µM (active).

For `CCCCCCCCCCCCCN1CC(C)OC(C)C1` (stereo not drawn), the call in assay [10], in assay [7], in [2] and in [1] was inactive.

Regarding `O=C(N[C@H](c1ccccc1)[C@@H]1CN2CCC1CC2)c1c(Cl)ccc(C(F)(F)F)c1Cl`, the AC50 in [2] was 19.8 µM (active).

Consider `Oc1ccc2ccc3cccc4ccc1c2c34`, for which the AC50 in assay [10] is 4.52 µM (active); in [4], 14.9 µM (active).

With `CCCCCOC(=O)c1ccccc1C(=O)OCCCCC`, in [10], the call was inactive.

Turning to `CNC(=O)Oc1cccc2c1OC(C)(C)C2`, in assay [2], the half-maximal activity concentration (AC50) is 27.3 µM (active). In addition, in [1], the call was inactive.

Take `CC(C)(C)C(O)(CCc1ccc(Cl)cc1)Cn1cncn1` (stereo not drawn): the outcome in assay [6] was inactive. Also, the AC50 in assay [2] was 22.7 µM (active).
